This passage reports activity (max response) and Potency results from PubChem BioAssay (NCATS).

Several values for one entry are separate records, joined by “and”; a condition that tells them apart may be missing. Identical values can stand only once. Inconclusive results are not listed. Activity calls are given as the source filed them. Calls follow the shape of the dose curve; as a rule, active = well fitted cell-killing curve with a large enough effect; inconclusive = small, poorly fitted or top-dose-only effect; inactive = flat fitted curve, though single readings scatter.
% is scaled to controls: 0 for no effect and ±100 for the full control effect; potency is read from the fitted curve at half-maximal effect.

The experiment can be described thus: Cellular viability qHTS for adrenocortical cancer (ACC) cell line SW-13 (AID 1963989). Also: nearly all actives have a fitted effect of over 65% in size.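 As to activity (max response): cells grown in serum-free medium with ITS supplement.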 Conditions: SW-13 ACC cells viability, CellTiter-Glo, 48 h; activity (max response): active compounds read low. The method, boiled down: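 Luminescent ATP read-out (CellTiter-Glo, 20 min at room temperature) measured metabolically competent SW-13 cells after 48 h compound treatment. Final concentrations spanned up to 46 uM; bortezomib served as positive control.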
On the technique in general: qHTS replaces the single test concentration by a dilution series.
With `C[C@]12C=CC(=O)C=C1[C@@H](F)C[C@@H]1[C@@H]2[C@@H](O)C[C@@]2(C)[C@H]1CC[C@]2(O)C(=O)CO`, the activity (max response) is 7.4% (inactive).

On to `C/C(=N/NC(=O)c1ccncc1)C(=O)O`, for which the activity (max response) was 7.83% (inactive).

In the case of `CC(=O)N[C@@H](CC(C)C)C(=O)O`, the activity (max response) is 7.87% (inactive).

Consider `COc1cccc(Nc2ncnn3ccc(CN4CC[C@@H](N)[C@H](O)C4)c23)c1`, for which the Potency was 0.316 µM (active).

For `C=C[C@H]1CN2CC[C@H]1C[C@@H]2[C@@H](O)c1ccnc2ccc(OC)cc12`, the activity (max response) was 6.85% (inactive).

`[O-][n+]1cccc(CO)c1`: the activity (max response) was 9.62% (inactive).

In the case of `CC(=O)NC(CS)C(=O)O` (stereo not given), the activity (max response) was -2.17% (inactive).

Turning to `Nc1ncnc2c1c(-c1cccc(OCc3ccccc3)c1)cn2C1CC(CN2CCCC2)C1` (stereo not given), the Potency was 25.1 µM (active).

In the case of `Nc1c2c(nc3c1CCC3)CCCC2`, the activity (max response) is -9.88% (inactive).

On to `Cc1cc2c(C(C)C)c(O)c(O)c(C=O)c2c(O)c1-c1c(C)cc2c(C(C)C)c(O)c(O)c(C=O)c2c1O`, for which the Potency is 10 µM (active).

`COc1cc(OC)c(/C=C/S(=O)(=O)Cc2ccc(OC)c(NCC(=O)O)c2)c(OC)c1`: the Potency was 0.02 µM (active).

With `O=C(OOC(=O)c1ccccc1)c1ccccc1`, the activity (max response) is 0.27% (inactive).

With `c1cn2cc(-c3ccc4cn[nH]c4c3)nc(Nc3ccc(N4CCOCC4)cc3)c2n1`, the activity (max response) is 2.68% (inactive).

Regarding `CCOC(=O)C1=C(C)NC(C)=C(C(=O)OCC)C1c1ccccc1/C=C/C(=O)OC(C)(C)C`, the Potency was 16.4 µM (active).

For the compound `C[C@H](CN(C)C)Oc1nc(Nc2cc3cccc(Cl)c3cn2)cnc1C#N`, the activity (max response) is -6.08% (inactive).

For the compound `COc1cc(C)[nH]c(=O)c1CN1CCc2c(Cl)cc([C@H](OC)C3COC3)c(Cl)c2C1=O`, the activity (max response) was -0.836% (inactive).

Turning to `Clc1cc2c(NC3CCCC3)nnc(-c3ccncc3)c2cc1Cl`, the activity (max response) is -2.48% (inactive).

For the compound `CCCCC1(COC(=O)CCC(=O)O)C(=O)N(c2ccccc2)N(c2ccccc2)C1=O`, the activity (max response) is 6.69% (inactive).

As to `CN1CCN(C2CCC(n3cc(-c4ccc(Oc5ccccc5)cc4)c4c(N)ncnc43)CC2)CC1` (stereo not given), the Potency is 1.58 µM (active).

With `CC(C)NCC(O)c1cc(O)cc(O)c1` (stereo not given), the activity (max response) is 13.2% (inactive).

On to `O=C(CCOCCOCCOCCOCCC(=O)Nc1c(I)cc(I)c(C(=O)O)c1I)Nc1c(I)cc(I)c(C(=O)O)c1I`, for which the activity (max response) was 6.37% (inactive).

Consider `N[C@@H]1CN(c2c(F)cc3c(=O)c(C(=O)O)cn([C@@H]4C[C@@H]4F)c3c2Cl)CC12CC2`, for which the activity (max response) is -10.4% (inactive).

In the case of `Cc1onc(-c2c(Cl)cccc2Cl)c1C(=O)Cl`, the activity (max response) was 17.1% (inactive).

With `C=CC(=O)Nc1cc(Nc2nccc(-c3cn(C)c4ccccc34)n2)c(OC)cc1N(C)CCN(C)C`, the Potency was 2 µM (active).

As to `CCCCCCCCCCCCCCCC[N+](C)(C)CCN(Cc1ccc(OC)cc1)c1ncccn1`, the Potency was 20.6 µM (active).

With `O=C(NO)c1ccc(C2=Nc3ccccc3Oc3ccccc32)cc1`, the Potency is 22.4 µM (active).

Take `O=C(NCCCNC(=O)c1ccc[nH]c1=O)c1cc(-c2ccccc2)on1`: the Potency is 22.4 µM (active).

Turning to `O=C(O)CCC(=O)c1ccc(-c2ccccc2)cc1`, the activity (max response) is 23% (inactive).

On to `CNC(=O)c1cccc2cc(Oc3ccnc4cc(OCC5(N)CC5)c(OC)cc34)ccc12`, for which the Potency was 28.2 µM (active).

On to `Nc1ccc(S(=O)(=O)c2ccc(N)cc2)cc1`, for which the activity (max response) was 8.46% (inactive).

`CN(C)CCOc1ccc(-c2nc(-c3ccc4c(c3)CC/C4=N\O)c(-c3ccncc3)[nH]2)cc1`: the Potency is 31.6 µM (active).

For the compound `Cc1cc(OCCCc2c3n(c4c(-c5c(C)nn(C)c5C)c(Cl)ccc24)[C@H](C)CN(c2cn(C)c4ccc(C(=O)O)cc24)C3=O)cc(C)c1Cl`, the Potency was 2 µM (active).

As to `C[C@@H]1O[C@@H](OC[C@H]2O[C@@H](Oc3c(-c4ccc(O)c(O)c4)oc4cc(O)cc(O)c4c3=O)[C@H](O)[C@@H](O)[C@@H]2O)[C@H](O)[C@H](O)[C@H]1O`, the activity (max response) was 16.6% (inactive).

For `C=CC(=O)Nc1cccc(Nc2nc(Nc3ccc(NC4CN(CCF)C4)cc3OC)ncc2C(F)(F)F)c1`, the Potency is 2.51 µM (active).

As for `CC1=C(/C=C/C(C)=C/C=C/C(C)=C/C(=O)O)C(C)(C)CCC1`, the activity (max response) is -7.6% (inactive) and 3.95% (inactive).

In the case of `Nc1ccc(O)c([N+](=O)[O-])c1`, the activity (max response) was 0.787% (inactive).

Take `O=C1OC(COc2ccccc2[N+](=O)[O-])CC1Cc1ccccc1` (stereo not given): the activity (max response) was -13.4% (inactive).

Turning to `CC(C)=CCC/C(C)=C/CO`, the activity (max response) was 10% (inactive).

In the case of `O=S(=O)(O)c1cc(I)c(O)c2ncccc12`, the activity (max response) was 0.547% (inactive).

With `CC(C)(C)CC(C)(C)c1ccc(O)c(-n2nc3ccccc3n2)c1`, the activity (max response) is 4.68% (inactive).
